Screens from PubChem BioAssay.
LASV entry inh – inhibitors of Lassa virus binding or cell entry. Lassa virus pseudotype entry inhibition, cell reporter. Potency, µM (top dose mostly 37.9 µM), inactives show top-dose activity change, negative = inhibition, usual class: inhibitors. 300,000 compounds, 1.2% hits; calls by dose curve; tested in HEK293 cells; note: potency is the fitted concentration of half-maximal effect; % is set by controls: 0 for no effect and ±100 for the full control effect; nearly all actives have a fitted effect of over 50% in size
Pf growth 48h – inhibits P. falciparum growth in the first generation, 48 h | P. falciparum luciferase growth in erythrocytes, 48 h | Potency, µM (series often up to 28.7 µM), for inactives: at the top dose activity change, negative = inhibition, usual class: inhibitors | 310,000 compounds, 5.9% hits; note: potency is the fitted concentration of half-maximal effect; % is set by controls: 0 for no effect and ±100 for the full control effect
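A one-generation exposure of luciferase-tagged malaria parasites in RPMI 1640/Albumax erythrocyte culture, 37 C and 5% CO2. Inhibition is inferred from decreased luminescence after adding detection reagent.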
Shiga toxin inh – inhibitors of Shiga toxin in Vero cells | Vero cells, Shiga toxin protein synthesis inhibition reporter | inhibition, % at 38.7 µM | 290,000 compounds, 9.2% hits; in the data active = inhibition mostly above about 28%, no sharp cut-off; inactive = mostly below about 43%; note: 0% is about no effect
Pf growth 96h – inhibits malaria parasite growth, 96 h | 320,000 compounds, 6.9% hits | AID 504834 | P. falciparum luciferase reporter growth, 96 h | Potency, µM (series often up to 28.7 µM), without a hit: at the top dose activity change, negative = inhibition, actives largely listed as inhibitors; note: potency is the fitted concentration of half-maximal effect; % is set by controls: 0 for no effect and ±100 for the full control effect
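Two-generation exposure (96 h) targets delayed-death phenotype. Reporter parasites carrying integrated firefly luciferase, in red cells at 2% hematocrit and 0.05% parasitemia final, kept at 37 C, 5% CO2; luminescence loss indicates inhibition.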
CHX counter – affects cycloheximide protein synthesis inhibition readout, counter-screen. 300,000 compounds, 12% hits. cell reporter, cycloheximide protein synthesis inhibition counterscreen. max response, %. AID 2314; in the data active = max response mostly above about 13%, no sharp cut-off; inactive = mostly below about 14%; note: read at 38.3 µM for the half of the compounds with a filed dose; 0% is about no effect
Marburg entry inh – inhibitors of Marburg virus binding or cell entry; Marburg virus pseudotyped entry inhibition, cell reporter; Potency, µM (highest dose often 37.8 µM), for the others: at the highest dose activity change, negative = inhibition, actives largely listed as inhibitors; 300,000 compounds, 1.8% hits; AID 540276; calls by dose curve; tested in HEK293 cells; note: potency is the fitted concentration of half-maximal effect; % is set by controls: 0 for no effect and ±100 for the full control effect
An asterisk follows results filed as active; [ ] = dose if it differs, or a comment. In the library only some 19% were active in any assay of this set; here they are far more common. Unless noted, calls come from the whole dose curve; as a rule, active = well fitted inhibition curve with a large enough effect; inconclusive = small, poorly fitted or top-dose-only effect, or another doubt; inactive = no such curve, though single readings can be large or run the other way.

COc1ccc(NC(=O)c2ccc(C)cc2)c(OC)c1 was read as LASV entry inh inconclusive, Pf growth 48h 130%, Shiga toxin inh 96*, Pf growth 96h 173%, CHX counter 50* and Marburg entry inh inconclusive.
Screening O=C1Nc2ccccc2N=C(c2ccccc2)C1Br (stereo unspecified) returned LASV entry inh 0%[46.1 µM], Pf growth 48h 18%, Shiga toxin inh 46*, Pf growth 96h -21%, CHX counter 14 and Marburg entry inh 15%[46.1 µM].
Screening Cc1ccc(-c2csc(NC(=O)c3cccc([N+](=O)[O-])c3)n2)cc1 returned LASV entry inh inconclusive, Pf growth 48h 60%, Shiga toxin inh -2, Pf growth 96h 41%, CHX counter -3 and Marburg entry inh -14%.
CCc1nn(C(C)C(=O)NCc2ccc(Cl)cc2)c(=O)c2cc3occc3n12 (stereo unspecified) was read as LASV entry inh inconclusive, Pf growth 48h 41%, Shiga toxin inh 11, Pf growth 96h inconclusive, CHX counter 12* and Marburg entry inh -18%[46.1 µM].
Cc1cccc(C)c1NC(=O)c1nc(S(C)(=O)=O)ncc1N(Cc1ccc(C(C)(C)C)cc1)Cc1ccco1 was read as LASV entry inh -23%[46.1 µM] and Marburg entry inh inconclusive.
Screening O=C(N/N=C/c1ccsc1)c1cc2ccccc2o1 returned Pf growth 48h 19%, Shiga toxin inh 41*, Pf growth 96h 47% and CHX counter 62*.
For COc1ccccc1CNS(=O)(=O)c1c(C)nc2scc(C)n2c1=O the results were LASV entry inh 1%[46.1 µM], Pf growth 48h -8%, Shiga toxin inh -1, Pf growth 96h -7%, CHX counter -2 and Marburg entry inh -1%[46.1 µM].
CCCCCCNc1c([N+](=O)[O-])c(=O)sc2ccccc12 was read as LASV entry inh -13%, Pf growth 48h 7.4µM*, Shiga toxin inh -2, Pf growth 96h -10%, CHX counter 12 and Marburg entry inh -11%[46.1 µM].
For c1ccc2cc(C3N4CCCN34)ccc2c1 (stereo unspecified) the results were Pf growth 48h 41%, Shiga toxin inh 24, Pf growth 96h 11%, CHX counter 24* and Marburg entry inh 2%[46.1 µM].
`COc1cccc(NC(=O)C2CCCN2C(=O)Nc2ccccc2F)c1` (stereo unspecified) gave LASV entry inh 15%, Pf growth 48h -9%, Shiga toxin inh 36, Pf growth 96h 0%, CHX counter 8 and Marburg entry inh 5%.
For Cc1ccc(NC(=O)N2CCN(Cc3ccc4c(c3)OCO4)CC2)cc1 the results were LASV entry inh -19%[14.3 µM], Shiga toxin inh -10, Pf growth 96h 13µM*, CHX counter 7 and Marburg entry inh inconclusive.
`CCCOc1ccc(CNC(=O)C2CCCN(c3nc4c(C)cc(C)cc4s3)C2)cc1` (stereo unspecified) gave Marburg entry inh -13%[46.1 µM].
For Cc1ccc(CNCC(O)(c2ccc(F)cc2)c2ccc(F)cc2)cc1 the results were LASV entry inh 4%, Pf growth 48h inconclusive, Shiga toxin inh -1, Pf growth 96h 4.7µM*, CHX counter -4 and Marburg entry inh -8%.
For O=C(Nc1nnc(SCC(=O)N2CCCc3ccccc32)s1)c1ccccc1 the results were LASV entry inh inconclusive, Pf growth 48h 45%, Shiga toxin inh 41*, Pf growth 96h 15%, CHX counter 34* and Marburg entry inh inconclusive.
`CCN(CC(=O)N1CCCCCC1)S(=O)(=O)c1ccc(Cl)cc1` gave LASV entry inh -19%, Pf growth 48h inconclusive, Shiga toxin inh -2, Pf growth 96h 19%, CHX counter -2 and Marburg entry inh 2%.
For Cc1nn(C(C)C(=O)NC2CCCCCC2)c(=O)c2nn(-c3ccccc3)c(C)c12 (stereo unspecified) the results were LASV entry inh -16%[46.1 µM], Pf growth 48h -11%, Shiga toxin inh 38, Pf growth 96h 12µM*, CHX counter 20 and Marburg entry inh -1%[46.1 µM].
CCCOc1ccc(/C=N/NC(=O)C(=O)Nc2ccccn2)cc1 was read as LASV entry inh 1%, Pf growth 48h 12%, Shiga toxin inh 8, Pf growth 96h inconclusive, CHX counter 3 and Marburg entry inh 8%.
Screening CCn1c(C)c(CS(=O)(=O)c2ccccc2)[nH]c1=O returned LASV entry inh -7%[46.1 µM], Pf growth 48h -5%, Shiga toxin inh 108, Pf growth 96h 17%, CHX counter 34* and Marburg entry inh inconclusive.
For COc1ccc(/C(N)=N/OC(=O)CC2CCCCC2)cc1OC the results were Pf growth 48h inconclusive, Shiga toxin inh 55*, Pf growth 96h inconclusive and CHX counter 50*.
Cc1ccc(-n2ncc3c(N4CCC(C(N)=O)CC4)ncnc32)c(C)c1 was read as LASV entry inh inconclusive, Pf growth 48h 4%, Shiga toxin inh -7, CHX counter 1 and Marburg entry inh 12%.
For CN(C)S(=O)(=O)c1ccc(C(=O)NCCOc2ccc(F)cc2)cc1 the results were LASV entry inh -12%, Pf growth 48h 106%, Shiga toxin inh 84*, CHX counter 42* and Marburg entry inh 0%.
`CC(=O)Nc1ccc2nsnc2c1` gave Pf growth 48h 18%, Shiga toxin inh -7, Pf growth 96h 41% and CHX counter -1.
For CC(C)CCOCc1nc2sc3c(c2c(=O)[nH]1)CCC(C)C3 (stereo unspecified) the results were LASV entry inh 17%, Shiga toxin inh 17, Pf growth 96h -20%, CHX counter 0 and Marburg entry inh -3%.
O=C(/C=C/c1ccccc1O)c1ccco1 was read as LASV entry inh inconclusive, Pf growth 48h 0%, Shiga toxin inh 61*, Pf growth 96h 13%, CHX counter 30* and Marburg entry inh -25%.
`O=C(Cc1ccc(Br)cc1)Nc1ccc2[nH]ncc2c1` gave LASV entry inh 22%, Pf growth 48h 47%, Pf growth 96h 7%, CHX counter -1 and Marburg entry inh -12%.
O=c1c2c(nc3nc(NCc4ccc(Cl)cc4)[nH]n13)CCC2 was read as LASV entry inh 8%[46.1 µM], Pf growth 48h -5%, Shiga toxin inh -7, Pf growth 96h 1%, CHX counter -2 and Marburg entry inh 1%.
Screening CCOc1ccc(NC(=O)Cn2cc(S(=O)(=O)N3CCN(c4ccccc4F)CC3)c3ccccc3c2=O)cc1 returned LASV entry inh -3%[46.1 µM] and Marburg entry inh 1%[46.1 µM].
For CCCCC(=O)NCCc1ccc(OC)cc1 the results were LASV entry inh 1%, Shiga toxin inh -2, Pf growth 96h 11%, CHX counter 8 and Marburg entry inh 1%.
